Bioassay records from PubChem.
ADAM17 inh = ADAM17 inhibition, QFRET primary screen | recombinant ADAM17, EDANS/DABCYL FRET peptide cleavage | inhibition, % at 6.95 µM | 370,000 compounds, 0.83% hits;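 active = inhibition above the mean of compounds lying between control limits plus 3 SD, set per campaign, cut at about 8.5% in these data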;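 also: 0% = DMSO-only wells as the low control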
proKLK7 act = activators of human kallikrein-7 zymogen. 370,000 compounds, 0.9% hits. activation, % at 7 µM. purified proKLK7, EDANS-DABCYL substrate fluorescence; 100% is mature enzyme control, 0% vehicle. AID 652039. P49862;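 active = activation above the mean of all tested compounds plus 3 SD, computed per campaign excluding outliers beyond control limits, cut at about 13% in these data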
ADAM10 inh = inhibitors of human ADAM10. O14672. recombinant ADAM10, EDANS/DABCYL FRET peptide cleavage, 3 h. inhibition, % at 7 µM. 370,000 compounds, 0.62% hits. AID 720582;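 active = inhibition above a per-campaign cutoff equal to the mean of compounds falling between control-based bounds plus 3 SD, cut at about 20% in these data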;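 also: 0% = DMSO wells while the 100% control is not disclosed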
Target sequence (O14672 214-748 limits assumed): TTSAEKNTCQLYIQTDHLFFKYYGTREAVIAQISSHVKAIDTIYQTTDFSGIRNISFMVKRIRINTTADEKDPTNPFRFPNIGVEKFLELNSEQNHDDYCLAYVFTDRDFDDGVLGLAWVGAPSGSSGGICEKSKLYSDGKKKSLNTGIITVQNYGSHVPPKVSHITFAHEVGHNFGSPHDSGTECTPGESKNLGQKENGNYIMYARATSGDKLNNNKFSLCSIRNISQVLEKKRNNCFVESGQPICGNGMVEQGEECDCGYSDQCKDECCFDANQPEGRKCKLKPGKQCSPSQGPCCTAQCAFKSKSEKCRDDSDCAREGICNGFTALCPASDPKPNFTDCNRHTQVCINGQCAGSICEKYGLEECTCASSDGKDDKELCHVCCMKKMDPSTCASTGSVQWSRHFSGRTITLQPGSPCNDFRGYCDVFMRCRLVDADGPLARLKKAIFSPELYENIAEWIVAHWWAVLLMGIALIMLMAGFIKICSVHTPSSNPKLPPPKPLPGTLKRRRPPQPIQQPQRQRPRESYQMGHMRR
rCAG binder = molecules binding r(CAG) RNA repeats. r(CAG) RNA repeat, TO-PRO-1 dye displacement fluorescence. inhibition, % at 3 µM. 370,000 compounds, 1.3% hits. AID 651821;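 active = inhibition above the plate cutoff, the mean of all test compounds on that plate plus 3 SD, cut at about 35% in these data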;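 also: 0% = DMSO alone and 100% = 100 µM mitoxantrone as full dye displacement; higher means more dye released from RNA so lower well fluorescence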
GRIN3A LBD mod = modulators (binders) of human NR3A ligand-binding domain; NR3A LBD differential scanning fluorimetry, Tm shift; 0% = protein alone, 100% = glycine-bound protein; 340,000 compounds, 2.5% hits; Tm shift relative to glycine control, % at 25 µM; AID 1259313;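 active = melting temperature shift of at least 10% of the positive control shift, at one fixed dose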
AHR act = human AHR activation | P35869 | AHR-responsive luciferase reporter cells, luminescence | activation, % at 5 µM | 320,000 compounds, 2.5% hits | AID 2796; in the data active = activation above about 47%;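 also: 0% = vehicle wells and 100% = reference agonist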
rCAG bind conf = r(CAG) RNA repeat binding, confirmation | shares compounds with rCAG binder | TO-PRO-1 dye displacement fluorescence | inhibition, % at 3 µM | 4,300 compounds, 70% hits | AID 652065;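 active = inhibition above a per-plate cutoff, the mean inhibition of sample wells plus 3 SD, cut at about 35% in these data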;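 also: loss of TO-PRO-1 fluorescence as compound displaces dye from 1x1 AA loop RNA; 0% = DMSO only wells and 100% = 100 µM mitoxantrone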
DNA CAG counter = counter-screen for rCAG RNA binders: DNA CAG dye complex inhibitors; shares compounds with rCAG binder; d(CAG) DNA oligo TO-PRO-1 dye displacement, fluorescence; inhibition, % at 3 µM; 4,300 compounds, 94% hits;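 active = inhibition above its plate's cutoff, the mean test-well inhibition plus 3 SD, cut at about 4.8% in these data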;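 also: 0% = DNA dye mix with DMSO and 100% = 100 µM mitoxantrone; hits displace the dye from DNA and so lower well fluorescence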
dCAG dye DR = DNA CAG dye complex inhibition, dose response counter-screen. DNA CAG/GTC duplex TO-PRO-1 dye displacement fluorescence. 250 compounds, 20% hits. shares compounds with rCAG binder. IC50, µM; in the data active = IC50 below about 10 µM
Numbers without * were called inactive; i = inactive; · = no result given. In the library only some 7% were active in any assay of this set; here they are far more common.

SMILES	ADAM17 inh	proKLK7 act	ADAM10 inh	rCAG binder	GRIN3A LBD mod	AHR act	rCAG bind conf	DNA CAG counter	others
O=C1CCCC2=C1C(c1ccc(Br)cc1)c1c([nH]c(=S)[nH]c1=O)N2 (stereo not given)	-5	2	-18	24	0	6	·	·
C=CCNc1ncnc2c1ncn2[C@H]1CN(Cc2ccccc2)C[C@@H](COC(C)=O)O1	-3	-1	-17	1	·	·	·	·
Cc1ccc(C)c(NC(=O)c2cccc3c2-c2ccccc2C3=O)c1	-2	0	-4	6	·	·	·	·
COc1ccc(NC(=O)c2ccc3nc[nH]c3c2)c(OC)c1	-5	1	0	2	-1	14	·	·
O=c1[nH]c(=S)[nH]c2c1C(c1ccc(Br)cc1)c1c([nH]c(=S)[nH]c1=O)O2	-2	1	11	87*	8	2	84*	48*
COc1ccc(/C=C(\NC(=O)c2ccc(OC)cc2)C(=O)Nc2ccccc2C(=O)O)cc1	4	0	-1	39*	0	4	22	4
CCOc1ccc(OCC(=O)N2CCC3(CC2)CC(=O)c2ccccc2O3)cc1	-26	0	-94	-5	-2	5	·	·
COc1cc(NS(=O)(=O)c2ccc(Nc3nc(-c4ccccc4)cs3)cc2)nc(OC)n1	-2	1	-4	87*	27*	0	83*	54*
Cc1nnc(SCC(=O)Nc2sc3c(c2C#N)CCCC3)[nH]c1=O	-3	-1	-4	30	1	16	·	·
N#CC(C#N)=C(Nc1ccc(F)cc1)SCc1cccc(Br)c1	5	0	18	47*	25*	1	51*	16*	dCAG dye DR=>30
OCCN1CCCC12CCC(c1ccccc1)CC2 (stereo not given)	0	0	0	1	·	·	·	·
COC(=O)c1ccc2nc(-c3ccc(Cl)cc3)c(Cc3cccc(Cl)c3)n2c1	-4	-1	-11	9	·	·	·	·
COC(=O)C1=C(C)N(Cc2ccc(C(F)(F)F)cc2)C(=NCc2ccc(C(F)(F)F)cc2)NC1c1ccccc1C(F)(F)F (stereo not given)	1	0	2	0	·	·	·	·
O=C(O)/C(=C\c1ccccc1OC(F)F)c1ccc(-c2ccccc2)cc1	-9	-1	-16	48*	-2	24	42*	13*
CC(NC(=O)c1cc(COc2ccc(-n3cncn3)cc2)on1)c1ccc(F)cc1 (stereo not given)	-1	-1	0	-1	·	·	·	·
CN(CC(=O)Nc1ccccc1Br)C(=O)c1cc(S(=O)(=O)N(C)C)ccc1N1CCCC1	-4	1	-7	1	0	2	·	·
COc1ccc([C@@H]2CC=C(C(=O)O)[C@H](c3ccc(C)cc3)N2S(=O)(=O)c2ccccc2C)cc1	-3	1	-4	66*	5	-1	63*	26*
S=C(Nc1ccc(Cl)c(Cl)c1)N1CCCC1	-7	0	4	-2	-2	6	·	·
CCOC(=O)C(C)/C(C)=N/NC(=O)c1cc2ccccc2cc1O (stereo not given)	-5	-1	-7	44*	-3	8	13	6.7*
Brc1ccc(CN2CCCc3nc(-c4ccccc4)ccc32)cc1	-24	-9	-74	6	·	·	·	·
Cc1nc(NS(=O)(=O)c2ccccc2)sc1C(=O)N/N=C/c1ccccc1	-3	0	-2	69*	-3	2	43*	11*
CCOc1cc(/C=C2/SC(=S)N(CC(=O)O)C2=O)ccc1OC(=O)c1cccs1	-1	0	8	58*	6	3	71*	30*	dCAG dye DR=i
O=S(=O)(N[C@@H]1CCCC[C@@H]1N1CCOCC1)c1ccc(Cl)cc1	-3	·	-1	·	·	·	·	·
O=C(Nc1ccc(F)cc1)Nc1cccnc1	-2	0	-1	-2	-3	·	·	·
COC(=O)[C@]12C[C@H](CC(=O)NCCC(C)C)C(=O)N(CCC3=CCCCC3)C1=C[C@H](C(C)C)O[C@@H]2C1CC1	-1	0	-4	3	·	·	·	·
SMILES	ADAM17 inh	proKLK7 act	ADAM10 inh	rCAG binder	GRIN3A LBD mod	AHR act	rCAG bind conf	DNA CAG counter	others
C=C(C)Cn1c2ccc(NC(=O)CCc3cccc(Cl)c3)cc2c(=O)n1C	-484	12	i	0	·	·	·	·
COc1ccc(OC)c(CNc2ccc([N+](=O)[O-])cc2C)c1	5	0	11	0	-36	12	·	·
CNC[C@H](Cc1cccc2ccccc12)NC[C@H](CCSC)NCC1CCC(C(C)(C)C)CC1 (stereo not given in full)	·	·	·	·	·	2	·	·
CC(C)(C)NC(=O)[C@@H](c1cccnc1)N(C(=O)c1ccco1)c1ccc(C(C)(C)C)cc1	-6	·	-8	·	·	·	·	·
CC(C)C[C@@H](C(=O)N[C@@H](C(=O)O)c1ccccc1)N1C(=O)N2CCc3c([nH]c4ccccc34)[C@@]2(C)C1=O	-1	1	-3	43*	0	3	43*	12*
CC(=O)Nc1nc(-c2ccc3ccccc3c2)cs1	-1	0	-5	0	0	-4	·	·
O=c1c(O)cccc2cc(O)c(O)c(O)c12	-1	9	-1	51*	-5	1	78*	48*
COc1ccc2[nH]c(O)c(N=NC(=O)c3ccc(NS(=O)(=O)c4cccs4)cc3)c2c1	-2	-1	-7	36*	2	8	57*	25*
O=C(O)c1cccc(S(=O)(=O)N(Cc2ccccc2)c2ccc(Cl)cc2)c1	0	0	5	38*	-6	6	41*	12*
C[C@H]1C(C(=O)N(C)C2CCCCC2)=Cc2c(n(-c3ccc(F)cc3)c(=O)n2CCCOc2ccccc2)C=C1c1ccccc1	-9	-81	-36	12	·	·	·	·
COc1cc(-c2nc3ccccn3c2/N=C/c2cc(OC)c(OC)c(OC)c2)ccc1O	-40	-56	-134	4	1	5	·	·
CCc1ccc(NC(=O)CN(c2ccc(OC)cc2)S(=O)(=O)c2c(C)[nH]c(=O)[nH]c2=O)cc1	-2	0	6	40*	1	-2	25	4
Cc1ccc(-n2c(O)c(C=Nc3ccccc3-c3n[nH]c(=S)[nH]c3=O)c3ccccc3c2=O)cc1C	-36	3	-99	77*	-6	·	81*	48*
COc1ccc2c(c1)c1ccc3c(c1n2C)C(=O)C=CC3=O	-5	0	-19	54*	-5	·	11	8.3*
CCCOC(=O)c1ccc(Oc2c(-c3ccc(OC)cc3O)n[nH]c2C)cc1	5	0	17	9	9	0	·	·
